# HTT cytoprotect – protects HTT-Q103 PC12 cells, measured by ATP; AID 1471; PC12 HTT-Q103 induced, cytoprotection, ATP luminescence, 40 h; Potency, µM (doses to about 56.4 µM), for the others: cytoprotection (ATP increase), hits mostly activators; 0.14% of 230,000 active; active = well fitted curve in the direction sought with a large enough effect; inconclusive = small, poorly fitted or top-dose-only effect, or another doubt; inactive = no such curve, though single readings can be large; an effect the other way counts as inactive or inconclusive; note: % of control where 0% means no effect; nearly all actives have a fitted effect of over 45% in size
#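 PC12 cells stably carrying ecdysone-inducible Htt exon 1 (Q103)–GFP were induced with 100 nM tebufenozide (final) alongside library compounds in a dose series. Cytoprotection was scored as retained ATP by ATPlite luminescence.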
# LMNA splice mod – modulators of lamin A splicing; HeLa LMNA splicing GFP/RFP minigene ratio, 48 h; Potency, µM (series often up to 46.1 µM), for inactives: at the highest dose ratio change, negative = inhibition, usual class: inhibitors; 0.01% of 200,000 active; AID 1487; active = well fitted inhibition curve with a large enough effect in the signal ratio, with a control signal flat, not every such curve was filed as active; inconclusive = small, poorly fitted or top-dose-only effect, or effect the other way, or a change in a side signal; the % refers to the signal ratio; note: % is set by controls: 0 for no effect and ±100 for the full control effect
#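 S3 HeLa cells stably expressing lamin A-EGFP splicing minigene plus DsRed2, 600 cells/well, 48 h compound exposure at 37C. Laser-scanning cytometry; analysed as GFP (500-530 nm)/RFP (575-640 nm) total intensity ratio; 0.5% DMSO vehicle.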
# HPGD inh – HPGD (human) dehydrogenase inhibition; P15428; purified HPGD, NADH fluorescence kinetic, PGE2 substrate; Potency, µM, inactives show top-dose activity change, negative = inhibition, most hits filed as inhibitors; 4.3% of 150,000 active; note: % is set by controls: 0 for no effect and ±100 for the full control effect
# Target sequence (P15428 whole entry, looked up): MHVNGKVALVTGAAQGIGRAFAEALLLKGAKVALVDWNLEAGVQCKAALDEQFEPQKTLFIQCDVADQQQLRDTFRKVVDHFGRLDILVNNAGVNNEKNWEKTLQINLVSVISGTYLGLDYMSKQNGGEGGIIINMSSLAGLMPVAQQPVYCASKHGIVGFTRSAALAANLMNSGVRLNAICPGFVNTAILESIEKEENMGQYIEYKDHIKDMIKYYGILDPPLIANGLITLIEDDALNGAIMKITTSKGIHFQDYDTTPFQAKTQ
#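 20 nM HPGD preincubated 15 min at room temperature with compound in 50 mM Tris-HCl pH 8, 0.01% Tween 20. Started with 1 mM NAD+ and 30 uM prostaglandin E2; NADH fluorescence (360/450 nm) read 5 times over 30-s intervals, last minus first.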
# ALDH1A1 inh – blocks purified human ALDH1A1 activity. Purified ALDH1A1, NADH fluorescence, propionaldehyde substrate. AID 1030. 7.3% of 220,000 active. Potency, µM (top dose mostly 75.3 µM), for the others: at the highest dose activity, negative = inhibition, hits mostly inhibitors;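 note: plate controls were no enzyme wells and a reference inhibitor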
# Target sequence (P00352 whole entry, looked up): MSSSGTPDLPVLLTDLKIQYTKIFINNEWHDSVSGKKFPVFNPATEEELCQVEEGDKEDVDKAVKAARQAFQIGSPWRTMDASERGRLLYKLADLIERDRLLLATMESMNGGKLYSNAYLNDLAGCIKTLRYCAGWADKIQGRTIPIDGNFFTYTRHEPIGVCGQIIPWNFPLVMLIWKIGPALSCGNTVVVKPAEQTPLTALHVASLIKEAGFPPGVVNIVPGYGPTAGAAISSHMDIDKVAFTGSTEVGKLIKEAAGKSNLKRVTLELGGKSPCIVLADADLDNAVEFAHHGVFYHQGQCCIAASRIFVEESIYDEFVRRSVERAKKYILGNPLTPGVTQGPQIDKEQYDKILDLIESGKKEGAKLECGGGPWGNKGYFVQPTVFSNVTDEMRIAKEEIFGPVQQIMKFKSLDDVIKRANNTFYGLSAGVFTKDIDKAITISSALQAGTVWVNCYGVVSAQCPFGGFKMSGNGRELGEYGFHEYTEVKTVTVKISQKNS
# HTT aggregate – reduces HttQ103-GFP aggregates in PC12 cells; Potency, µM (series often up to 46.1 µM), inactives show at the highest dose activity change, negative = inhibition, most hits filed as inhibitors; 1.1% of 220,000 active; PC12 HttQ103-GFP aggregates, Acumen cytometry, 40 h; active = well fitted curve in the direction sought with a large enough effect; inconclusive = small, poorly fitted or top-dose-only effect, or another doubt; inactive = no such curve, though single readings can be large; an effect the other way counts as inactive or inconclusive; note: % is set by controls: 0 for no effect and ±100 for the full control effect; nearly all actives have a fitted effect of over 60% in size
#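 Steps: seed 1500 PC12 HTTQ103-GFP cells/well; add tebufenozide, 100 nM final; add compound titration; add ATPLite reagent; quantify GFP aggregates by laser scanning cytometry.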
# * hit, by the source's call; ? = inconclusive; · = not tested or not shown; ! = a repeat was not active; [ ] = dose if it differs, or a comment. The list is not random: actives were taken first. Their share in the collection is about 8.8%. Unless noted, calls come from the whole dose curve; as a rule, active = well fitted inhibition curve with a large enough effect (not every such curve was filed as active); inconclusive = small, poorly fitted or top-dose-only effect, or another doubt; inactive = no such curve, though single readings can be large or run the other way. Potency is the fitted concentration of half-maximal effect.
SMILES,HTT cytoprotect,LMNA splice mod,HPGD inh,ALDH1A1 inh,HTT aggregate
CCOC(=O)c1c(C)oc2nc(C)nc(NCC3CCN(Cc4ccc(F)cc4)CC3)c12,·,-16.9%[46 µM],·,·,·
CCc1ccc(NC(=O)CSc2nc(=O)n(Cc3cccnc3)c3c2CCC3)cc1,·,-24.9%[46 µM],·,·,·
Cc1cccc(NC(=O)CC2SC(=O)N(c3ccccc3)C2=O)c1 (configuration not stated),-20.9%,2.1%,-14.9%,10µM*,16.6%
Cc1oc(-c2ccc(Cl)cc2)cc1-c1nn2c(-c3ccoc3C)nnc2s1,3.6%,11.9%,25.1µM*,20µM*,-3.8%
O=C1CC(N2CCN(c3ccccn3)CC2)C(=O)N1CC(c1ccccc1)c1ccccc1 (configuration not stated),-39.3%[10 µM],?,-27.3%,3.16µM*,2.3%
O=C(Nc1ccc2nc(SCCOc3ccccc3Cl)sc2c1)c1cccs1,·,6.6%[46 µM],·,·,·
Cc1c(Cl)ccc2c1NC(=O)C21NC(CCC(N)=O)[C@H]2C(=O)N(c3ccc(Cl)cc3)C(=O)[C@H]21 (some centres not stated),-5.4%[0.074 µM],-0.7%,-25.1%,8.91µM*,7.4%
CCCCCCCCCCCCCC[N+](C)(C)Cc1ccccc1,-98.6%,·,·,·,25.1µM*
CCOCc1c(C(=O)OCC(=O)Nc2ccc(C)c(S(=O)(=O)N(C)C)c2)oc2ccccc12,7.6%[10 µM],1.5%,-6.6%,?,2.0%
CC(=O)/C(=C/c1ccccc1)C(=O)Nc1ccccc1C,-29.4%,·,·,9.8%,-16.2%
[O-]/[N+](=C/c1ccc(F)cc1)c1ccc(Cl)cc1,14.8%,-2.7%,-15.3%,6.31µM*,27.2%
O=C1C=CC(=O)N1c1ccc(Sc2ccc([N+](=O)[O-])cc2)cc1,3.3%[10 µM],·,·,0.794µM*,12.2%[9.22 µM]
COc1ccc(C=O)cc1OC(=O)C1(C)Cc2ccccc2C(=O)O1 (configuration not stated),·,·,·,5.01µM*,10.1%
O=C1C(Cl)=C(NC2CCc3ccccc32)C(=O)c2ncccc21 (configuration not stated),-92.3%,·,-9.1%,11.2µM*,·
COC(=O)C(/C=N/OCc1ccc([N+](=O)[O-])cc1)NC(=O)c1cccc(Cl)c1 (configuration not stated),-3.0%,-5.3%,-3.1%,1.41µM*,-16.6%
CCOC(=O)Cc1csc(Nc2ccc(Cl)cc2)n1,4.6%[1.9 µM],-5.6%,-9.2%,-0.2%,-6.8%
CN(C)c1ncc2nc(-c3cc(F)cc(F)c3)c(=O)n(C[C@H]3CCCO3)c2n1,2.7%,12.0%,·,0.0%,·
CCOc1ccc(S(=O)(=O)N/N=C(\C)C2CCCCC2)cc1,-3.9%[10 µM],-2.4%,-8.3%,1.78µM*,17.4%
CCOc1ccc(Cc2onc3c2C(=O)CCC3)cc1OCC,·,·,·,1.2%,-0.1%
Nc1nnc(CCc2ccccc2)s1,-6.3%,9.1%,-9.0%,1.6%,-4.6%
CSCCC1NC(=O)N(C(C)C(=O)Nc2cc(Cl)cc(Cl)c2)C1=O (configuration not stated),-51.0%,·,·,-3.4%,-6.5%
CCOC(=O)c1ccc(Cl)c(NC(=O)c2ccc(-c3ccccc3)cc2)c1,-22.6%,20.3%,-7.8%,12.8%,12.5%
Cc1ccc(SCCC(=O)N2CCCC2)cc1,-5.2%,?,14.1µM*,?,-20.4%
O=C(OCC(=O)N1CCc2ccccc21)c1ccccc1,-2.2%[10 µM],-10.3%,-10.0%,2.5%,2.5%
CCN(CC)S(=O)(=O)c1ccc(N/N=C/c2cccnc2)nc1,13.6%[10 µM],·,·,·,-23.0%[9.22 µM]
SMILES,HTT cytoprotect,LMNA splice mod,HPGD inh,ALDH1A1 inh,HTT aggregate
CCOC(=O)N(CC)OC(=O)Nc1ccc(Cl)cc1,12.2%,-0.6%,-8.4%,4.47µM*,-14.5%
O=C(CSc1ccc(Cl)cc1)Nc1nnc(-c2cccc([N+](=O)[O-])c2)s1,·,-9.4%,-23.3%,2.51µM*,0.1%
Nc1ncnc2c1c(I)cn2C1OC(CO)C(O)C1O (configuration not stated),-61.6%,?,-7.7%,8.91µM*!,·
CCN(c1ccc(OC)cc1)S(=O)(=O)c1c(C(=O)N2CCCCCC2)c(C)n(C)c1C,·,3.5%[46 µM],·,·,·
O=C(/C=C/c1ccc(S(=O)(=O)NCc2ccco2)cc1)NCc1ccccc1Cl,2.0%[10 µM],5.4%,·,28.2µM*,13.7%[9.22 µM]
CC(C)NC(=O)CSCc1c(Cl)cccc1Cl,-15.9%,21.5%,14.1µM*,?,-14.9%
O=C(CC1SC2=NCCN2C1=O)Nc1ccccc1 (configuration not stated),-2.3%,2.0%,-16.7%,0.8%,13.6%
O=C1CC(Nc2ccc(N3CCOCC3)cc2)C(=O)N1c1ccccc1F (configuration not stated),-22.2%[10 µM],-8.9%,-14.3%,14.1µM*,23.0%
O=C(ON=C1CCN(c2ccc([N+](=O)[O-])cc2)CC1)c1ccccc1,8.4%,0.2%,-5.9%,?,12.5%
Cc1ccc(C(=O)Cn2nnc(-c3ccccc3-n3cnnn3)n2)cc1,-19.8%[10 µM],8.3%,-12.0%,?,9.5%
COc1cc2c(cc1NC(=O)CSc1ccc(C)cc1)oc1ccccc12,-20.8%,0.1%,?,-12.0%,-15.3%
CC(=O)c1ccc(O)c(CSC2=NCCS2)c1,·,·,·,-1.3%,11.5%
O=C1CC(SCc2nc3ccccc3[nH]2)C(=O)N1c1ccc(F)cc1 (configuration not stated),1.5%,26.0%,-12.4%,28.2µM*,-9.2%
Cc1cc(C)c(NC(=S)NCC2CCN(C(C)c3ccccc3)C2)c(C)c1 (configuration not stated),-18.5%,·,·,?,1.7%
Cc1ccc(-n2ncc(Cl)c2C(=O)NC2CC2)cc1,-0.8%[10 µM],·,·,-4.4%,-4.7%[9.22 µM]
COc1ccc(NC(=O)c2ccc3c(c2)C(=O)N(Cc2cccnc2)C3=O)cc1,-5.4%[10 µM],8.4%,-4.1%,11.7%,2.1%
N#Cc1cc2c(nc1SC1CC(=O)N(c3ccccc3)C1=O)CCC2 (configuration not stated),·,6.5%,-0.1%,-13.6%,-7.9%
Fc1ccc(CSc2ncnc3scc(-c4ccccc4)c23)cc1,9.1%[10 µM],?,-15.2%,-1.8%,-27.4%
CSCC(O)Cn1ncc2ccccc2c1=O (configuration not stated),14.0%[10 µM],·,·,·,-7.7%[9.22 µM]
CCOc1ccc(N2C(=O)CC(NCCc3ccc(S(N)(=O)=O)cc3)C2=O)cc1 (configuration not stated),-12.6%,4.7%,1.8%,?,4.1%
CO[C@@H](CCOCc1ccccc1)C[C@H]1O[C@H](C(=O)OC(C)C)C=C[C@@H]1C,?,·,-9.8%,-2.5%,·
O=C(COc1ccc(Br)cc1)N1CCN(c2ccc([N+](=O)[O-])c(N3CCCCC3)c2)CC1,?,?,·,3.98µM*,-17.3%
COc1ccc2c(c1)-c1nc(/N=C/c3c(O)ccc4ccccc34)sc1CC2,-7.8%[10 µM],-19.4%,?,17.8µM*,-4.9%
